# A number with no mark means an inactive call. Unless noted, no rule for the calls is given here.
# Key:
# [1] = Cy5 fluorescence interference with SSB-bound oligo, artefact control for HCV NS3 helicase inhibitor project, biochemical, NIH Clinical Collection, E. coli SSB (AID 743268)
# [2] = tested on: Hepatitis C virus NS3 helicase; experiment: HCV NS3 helicase inhibitors, primary screen, biochemical, fluorescence polarization, NIH Clinical Collection (AID 743270); details: NS3 helicase binding to Cy5-dT15 DNA, active compounds read high, concentration not given here
# [3] = biological target: Single-stranded DNA-binding protein (Escherichia coli (strain K12)) (UniProt P0AGE0); experiment: E. coli SSB displacement from DNA, counter-screen for HCV NS3 helicase inhibitor project, biochemical, fluorescence polarization, NIH Clinical Collection (AID 743271; in the data active = inhibition above about 28%); details: active compounds read high, concentration not given here
# [4] = fluorescence interference in NS3h assay format, artefact control for HCV NS3 helicase inhibitor project, biochemical, NIH Clinical Collection (AID 743272); details: fluorescence interference counterscreen, active compounds read low;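 also: HCV NS3 helicase with a Cy5 labelled single stranded DNA probe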
# [5] = hESC survival regulators, cell-based (AID 493140); details: human embryonic stem cell survival screen; active compounds read high;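 also: cells exposed to compounds for four days before counting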
# [6] = circadian clock period modulators, cell-based, LOPAC library, luminescence reporter (AID 2774); details: circadian reporter cells, at 7 µM, actives lie on both sides;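 also: values are relative to mean of DMSO wells on each plate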
smiles,measurement,setting,value
CO[C@H]1/C=C/O[C@@]2(C)Oc3c(C)c(O)c4c(O)c(c5c(c4c3C2=O)=NC2(CCN(CC(C)C)CC2)N=5)NC(=O)/C(C)=C\C=C\[C@H](C)[C@H](O)[C@@H](C)[C@@H](O)[C@@H](C)[C@H](OC(C)=O)[C@@H]1C,fluorescence ratio,[1],1.02
same,inhibition,[2],1.36%
same,inhibition,[3],6.39%
same,fluorescence ratio,[4],0.96
C=C(NC(=O)C(=C)NC(=O)c1csc(C2=NC3c4csc(n4)C4NC(=O)c5csc(n5)C(C(C)(O)C(C)O)NC(=O)C5CSC(=N5)/C(=C/C)NC(=O)C(C(C)O)NC(=O)c5csc(n5)C3(CC2)NC(=O)C(C)NC(=O)C(=C)NC(=O)C(C)NC(=O)C(C(C)CC)NC2C=Cc3c(C(C)O)cc(nc3C2O)C(=O)OC4C)n1)C(N)=O (stereo unspecified),survival,[5],0.917
N#CC(Cc1ccc(O)c(O)c1)C(=O)N1CCc2ccccc21 (stereo unspecified),period change,[6],0.025 h

# Source: PubChem BioAssay
